# Screens (PubChem BioAssay)
# Only some compounds are listed: those with a hit (about 11% of all), similar ones and a draw of the others.
# HP1b binding inh = inhibitors of HP1-beta chromodomain binding to methylated histone tails; 390,000 compounds, 0.56% hits; AID 540317; AlphaScreen HP1-beta / biotin-H3K9me3 peptide binding; Potency, µM (highest dose often 114 µM), without a hit: at the highest dose activity change, negative = inhibition, actives largely listed as inhibitors; further: nearly all actives have a fitted effect of over 70% in size
# Target sequence (P83916 whole entry, looked up): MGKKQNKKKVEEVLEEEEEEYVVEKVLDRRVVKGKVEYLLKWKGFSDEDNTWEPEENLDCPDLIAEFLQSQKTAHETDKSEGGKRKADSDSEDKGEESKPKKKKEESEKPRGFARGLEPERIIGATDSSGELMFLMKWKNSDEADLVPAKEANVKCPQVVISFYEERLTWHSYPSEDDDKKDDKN
#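 Compound inhibition of the preformed complex between 50 nM HP1-beta and 50 nM biotinylated H3K9me3 peptide was read by AlphaScreen. Buffer was PBS pH 7.4 with 0.01% Tween-20. Incubations ran 30 min at room temperature, with 10 ug/mL donor/acceptor beads.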
# BAZ2B block = blocks human BAZ2B | 360,000 compounds, 4.4% hits | Potency, µM (top dose mostly 114 µM), for inactives: at the highest dose activity change, negative = inhibition, hits mostly inhibitors | AlphaScreen BAZ2B-H3K14Ac peptide displacement; further: on the % scale 0 is the no-effect control and ±100 the full control effect; nearly all actives have a fitted effect of over 60% in size
#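 AlphaScreen displacement of biotin-H3(5-23)K14Ac peptide (50 nM final) from BAZ2B (50 nM final) in PBS pH 7.4, 0.01% Tween-20; complex preformed 30 min RT, then compounds (top 110 uM) 30 min RT, beads 20 min dark.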
# G9a block = G9a (human) methyltransferase inhibition; Q96KQ7; G9a H3K9 monomethylation, AlphaScreen, 2 h; Potency, µM (highest dose often 102 µM), inactives show at the top dose activity, negative = inhibition, usual class: inhibitors; 350,000 compounds, 8.8% hits; further: on the % scale 0 is the no-effect control and ±100 the full control effect; nearly all actives have a fitted effect of over 75% in size
# Target sequence (Q96KQ7 913-1193 limits assumed): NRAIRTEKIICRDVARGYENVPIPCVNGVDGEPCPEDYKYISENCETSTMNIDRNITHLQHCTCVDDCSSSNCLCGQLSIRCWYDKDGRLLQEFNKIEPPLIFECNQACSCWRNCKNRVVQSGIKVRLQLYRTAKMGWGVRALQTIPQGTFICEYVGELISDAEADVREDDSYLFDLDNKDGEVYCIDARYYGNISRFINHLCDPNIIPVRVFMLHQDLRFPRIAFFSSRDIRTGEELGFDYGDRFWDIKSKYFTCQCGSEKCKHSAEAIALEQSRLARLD
#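 AlphaScreen detection with an anti-monomethyl H3K9 antibody quantified product after a 2 h room-temperature reaction containing 500 nM biotinylated H3K9 peptide, 20 µM SAM and 20 nM enzyme, which had been preincubated 15 min with compound.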
# JMJD2A Tudor inh = inhibitors of human JMJD2A Tudor domain. AlphaScreen JMJD2A-Tudor / H3K4me3 peptide binding. 390,000 compounds, 4.4% hits. Potency, µM (titrated, usually from 114 µM), without a hit: top-dose activity change, negative = inhibition, most hits filed as inhibitors. O75164; further: on the % scale 0 is the no-effect control and ±100 the full control effect; nearly all actives have a fitted effect of over 50% in size
# L3MBTL1 inh = L3MBTL1 (human) inhibition. Q9Y468. AlphaScreen L3MBTL1–H3K9me1 peptide binding. Potency, µM (highest dose often 57.1 µM), inactives show at the top dose activity, negative = inhibition, most hits filed as inhibitors. 230,000 compounds, 0.66% hits; further: on the % scale 0 is the no-effect control and ±100 the full control effect; nearly all actives have a fitted effect of over 60% in size
#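 L3MBTL1 (50 nM) pre-complexed 30 min with biotinylated H3(1-15)K9me1 peptide (75 nM), then compounds added for 30 min at room temperature; AlphaScreen streptavidin donor/nickel chelate acceptor beads (10 ug/mL final) read after 30 min dark incubation.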
# Numbers without * were called inactive; ? = inconclusive; nt = not tested or not shown; ! = not confirmed by another sample; [ ] = another dose, or the depositor's remark. The call rests on the fitted dose curve; in most records, active means well fitted inhibition curve with a large enough effect; inconclusive means small, poorly fitted or top-dose-only effect; inactive means no such curve, though single readings can be large or run the other way. Potency means the concentration at half of the fitted maximal effect.
SMILES,HP1b binding inh,BAZ2B block,G9a block,JMJD2A Tudor inh,L3MBTL1 inh
COc1cccc(Nc2ncc3nc(-c4cn(C)c5ccccc45)c(=O)n(C[C@H]4CCCO4)c3n2)c1,nt,nt,10%[0.501 µM],nt,nt
COc1ccc(C(=O)CSc2nnc(-c3cccnc3)n2Cc2ccco2)cc1,48%,-5%,50µM*,-7%,-4%
Cc1cccc(N2CC(C(=O)Nc3nnc(SCc4cccnc4)s3)CC2=O)c1 (stereo not drawn),7%,-24%,45µM*,?,nt
Nc1c(C(=O)NCCC2=CCCCC2)sc2ccc(S(=O)(=O)N3CCCCC3)cc12,19%,-1%,?,-19%,-8%
O=C(O)c1ccccc1Nc1cccc(OCc2ccc3ccccc3n2)c1,-6%,45µM*,11µM*,?,?
CCc1ccc(C(=O)c2cn(Cc3ccccc3)c3cc(OC)c(OC)cc3c2=O)cc1,-5%,?,-30%[59 µM],?,nt
COc1ccc2cc(-c3[nH]ncc3CN3CCCC3c3nonc3C)ccc2c1 (stereo not drawn),13%,?,-33%,79µM*,-15%
Cc1cc(C)n(-c2nc3ccccc3nc2Nc2ccc(N(C)C)cc2)n1,8.9µM*,3.2µM*,1.8µM*,11µM*,nt
O=C(NC(=S)Nc1ccccc1N1CCCCC1)c1ccccc1,-24%,?,32µM*,?,-1%
COc1ccccc1N1CCN(CCCNc2cc(=O)n(C)c(=O)n2C)CC1,nt,-7%,22µM*!,nt,nt
O=C(Cc1ccc([N+](=O)[O-])cc1)N1CCCCCC1,31%,nt,-2%,-11%[57.1 µM],nt
CN(C)c1ccc2c(c1)Sc1cc(N(C)C)ccc1N2C(=O)c1ccccc1,13µM*,8.9µM*,10µM*,14µM*,?
CCn1ccc(C(=O)NC2C(=O)N3C(C(=O)O)=C(C)CSC23)n1 (stereo not drawn),38%,?,22µM*,-7%,2%
O=C(CCN1C(=O)/C(=C\C=C\c2ccccc2)SC1=S)Nc1ccccc1C(=O)O,?,-11%,73%,45µM*,nt
Fc1ccccc1N1CCN(c2c3c(nc4nncn24)CCC3)CC1,31%,-15%,7%[59 µM],-8%,nt
COc1ccc(NC(=O)CCS(=O)(=O)c2cc(Br)cc3c2N(C(C)=O)CC3)c(OC)c1,35%,19%,16%[59 µM],-32%,nt
C[C@]1(OC(=O)/C=C\c2ccccc2)C[C@@H](O)[C@@]2(O)C=CO[C@@H](O[C@H]3O[C@@H](CO)[C@@H](O)[C@@H](O)[C@@H]3O)[C@H]21,nt,nt,20%[21.5 µM],nt,nt
CC(=O)NCc1ccc2[nH]c(C)cc2c1,18%,-7%,?,-8%,0%
COc1ccccc1N1CCN(/N=C/c2cccc(OC)c2OC)CC1,?,35µM*,50µM*,?,-2%
N#CC1=C(N)C(C#N)(C#N)[C@H](c2cccnc2)[C@H]2CN(C(=O)OCc3ccccc3)CC=C12,29%,-21%,50µM*,-9%,-14%
O=C(CCCC(=O)N/N=C\c1ccccn1)N/N=C\c1ccccn1,47%,?,?,-9%[57.1 µM],15%
COc1ccc(-c2[nH]c(-c3ccc(C)cc3)nc2SCC(=O)NCc2ccco2)cc1OC,46%,6%,50µM*,-19%,nt
O=c1oc2c3c(ccc2c2ccccc12)OCN(Cc1ccc(Cl)cc1)C3,39%,-27%,1.4µM*,-15%,nt
CC(C)(C)NS(=O)(=O)c1ccc2[nH]c3c(c2c1)CCCCC3,?,45µM*,71µM*,?,nt
CC(C)Cn1c(=S)[nH]c2cc(Cl)ccc21,?,-32%,6.3µM*,-14%,-8%
SMILES,HP1b binding inh,BAZ2B block,G9a block,JMJD2A Tudor inh,L3MBTL1 inh
CCc1ccccc1NS(=O)(=O)c1ccc2[nH]cc(C(=O)N3CCCCC3)c(=O)c2c1,27%,nt,9%[59 µM],-4%,nt
C=CCc1ccccc1OCc1nc2ccc(C)cc2[nH]1,69%,-1%,9%[59 µM],8%,nt
CC1=C(C(=O)O)N2C(=O)[C@@H](NC(=O)C(N)C3=CCC=CC3)[C@H]2SC1 (stereo partly drawn),nt,nt,12µM*!,nt,nt
c1ccc(OCc2nnc3n2N=C(c2ccccc2)CS3)cc1,?,nt,7.9µM*,-14%[11.4 µM],nt
Cc1ccc(-n2nc(C)c3c2OC(N)=C(C#N)C3c2ccc(C)o2)cc1 (stereo not drawn),-26%,10µM*,8.9µM*,11µM*,?
O=C(CCN1C(=O)/C(=C/c2ccccc2Cl)SC1=S)NNC(=O)c1ccccc1O,11%,-15%,-7%,-22%,nt
CCN1CCCC(OC(=O)C(c2ccccc2)c2ccccc2)C1 (stereo not drawn),-3%,5%,-27%[59 µM],-27%,-3%
CCC(C)n1c(S(=O)(=O)O)nc2ccccc21 (stereo not drawn),33%,?,79µM*,-13%,nt
Cc1ccc(C)c(N2CCN(C(=O)c3cc4ccccn4n3)CC2)c1,34%,-6%,50µM*,-18%,-2%
Cc1nc(-c2cccc(Cl)c2)n[nH]1,19%,-15%,?,-17%,2%
O=C(Cc1ccc(Cl)cc1)Nc1ccncc1,21%,-18%,4%,-11%,1%
CC(C)(C)NC(=O)CN(Cc1ccc2c(c1)OCO2)C(=O)CNS(=O)(=O)c1ccccc1,6%,0%,17%,79µM*,nt
CCN(Cc1ccccc1)C(=O)C1CCN(Cc2ccc(SC)cc2)CC1,?,-22%,0%,20µM*,-7%
COc1cc(F)c(S(=O)(=O)N2CCCN(S(=O)(=O)c3cccc(NC(C)=O)c3)CC2)c(F)c1,nt,nt,nt,-31%,nt
Cc1ccc(S(=O)(=O)NNc2ccccc2)c(C)c1,-58%,56µM*,1µM*,5µM*,7%
Cc1ccc(-n2nc3c(N4CCC(C(=O)NCCC(C)C)CC4)nnc(C)c3c2C)cc1,31%,-10%,-39%[59 µM],-18%,nt
N#Cc1c(-c2ccccc2)nc(SCC(=O)Nc2ccccc2)[nH]c1=O,23%,-21%,?,-10%,5%
CCN(CC)CCCN(C(=O)c1ccc(Br)cc1)c1nc(-c2ccc(OC)cc2)cs1,?,50µM*,nt,56µM*,-3%
Cc1ccc(-n2c(=O)c3c(c4cc(C)ccc4n3C)n(CC(=O)Nc3ccc(F)cc3)c2=O)cc1,-15%,-9%,-17%[59 µM],-17%,nt
